{"source": "PubChem BioAssay AID929", "about": "(National Center for Advancing Translational Sciences (NCATS), 2007)", "note": "This is one part of the list. Records with an inconclusive call do not appear. A number with no mark means an inactive call. Calls come from the whole dose curve; as a rule, active = well fitted inhibition curve with a large enough effect in the main read-out, with a control signal flat; inconclusive = small, poorly fitted or top-dose-only effect, or a change in a side signal; inactive = no such curve, though single readings can be large or run the other way.", "data": [{"biological_target": "Caspase-1 (Homo sapiens) (UniProt P29466)", "sequence (P29466 120-297 limits assumed)": "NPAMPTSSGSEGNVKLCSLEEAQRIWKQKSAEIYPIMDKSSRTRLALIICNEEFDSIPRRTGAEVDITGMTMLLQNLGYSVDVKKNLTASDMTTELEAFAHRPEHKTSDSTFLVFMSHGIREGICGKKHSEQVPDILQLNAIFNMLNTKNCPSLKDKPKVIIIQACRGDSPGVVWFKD", "sequence (P29466 317-404 limits assumed)": "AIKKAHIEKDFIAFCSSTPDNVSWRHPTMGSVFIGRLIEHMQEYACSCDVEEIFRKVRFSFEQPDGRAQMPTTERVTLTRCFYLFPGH", "test": "Concentration-Response Counterscreen for Redox Active Inhibitors of Caspase-1: Cysteine", "conditions": "recombinant caspase-1, fluorogenic substrate, cysteine buffer; series mostly up to 57.5 µM; activity change, negative = inhibition: at the top concentration", "excerpt": "NIH Molecular Libraries Screening Centers Network [MLSCN]\nNIH Chemical Genomics Center [NCGC]\nPI Name: Dr. James Wells,\nDr. Enrique Perez-Paya, Dr.Janice Williams, Dr. Dennis Wolan, a person\nThe caspases (Cysteine Aspartyl Protease) comprise a related family of 14 dimeric proteases that are critical mediators of apoptosis (programmed cell death) and inflammation. The caspases represent an important class of drug targets for stroke, ischemia, cancer and inflammatory diseases. […] One goal of this project was to identify compounds that act as allosteric inhibitors via stabilizing the procaspase form of the enzyme. […]\nThe biochemical assay was configured using purified caspase 1 at a high enzyme concentration to promote formation of the homodimers and thus facilitate the identification of allosteric inhibitors. […] After initiation of the assay with substrate the plates were rapidly read using an automated robotic system (Kalypsys, Inc.) to maintain consistent timing. […] Product formation was also measured after 1 hour. […]\nCaspase 1 was prepared in buffer (50 mM HEPES pH 7.5, 50 mM KCl, 200 mM NaCl, 10 mM Cys (Aldrich cat# 861677), 0.1% CHAPS) at a concentration of 66.6 nM and 3 uL was dispensed to all wells using black solid Kalypsys 1536-well plates. […] The plates were then exposed using 405 nm excitation/520 nm emission filters for 4 sec and read at 20 sec intervals for 3 min. […]", "units": {"activity change, negative = inhibition": "%"}, "values": [{"smiles": "Cc1nc2c(C(=O)NCc3ccc4c(c3)OCO4)c[nH]n2c(=O)c1Cc1ccccc1F", "activity change, negative = inhibition": -7.6}]}]}
